The structures appear in SMILES notation. Unmarked numbers belong to inactive results. Activity calls are given as the source filed them.

The assay deals with Dihydroorotate dehydrogenase (quinone), mitochondrial (Plasmodium falciparum (isolate 3D7)) (UniProt Q08210). As to the kind of experiment: PfDHODH enzyme inhibitors, primary screen, biochemical, C-terminal His tag, absorbance 600 nm (AID 1175).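 Note: recombinant parasite enzyme with a five histidine tag at its C terminus; test concentration not given here.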 Conditions: DCIP absorbance 600 nm, higher = more signal, called active from +8 up or from −8 down.
Dihydroorotate dehydrogenase (quinone), mitochondrial (Plasmodium falciparum (isolate 3D7)), sequence (Q08210 whole entry, looked up): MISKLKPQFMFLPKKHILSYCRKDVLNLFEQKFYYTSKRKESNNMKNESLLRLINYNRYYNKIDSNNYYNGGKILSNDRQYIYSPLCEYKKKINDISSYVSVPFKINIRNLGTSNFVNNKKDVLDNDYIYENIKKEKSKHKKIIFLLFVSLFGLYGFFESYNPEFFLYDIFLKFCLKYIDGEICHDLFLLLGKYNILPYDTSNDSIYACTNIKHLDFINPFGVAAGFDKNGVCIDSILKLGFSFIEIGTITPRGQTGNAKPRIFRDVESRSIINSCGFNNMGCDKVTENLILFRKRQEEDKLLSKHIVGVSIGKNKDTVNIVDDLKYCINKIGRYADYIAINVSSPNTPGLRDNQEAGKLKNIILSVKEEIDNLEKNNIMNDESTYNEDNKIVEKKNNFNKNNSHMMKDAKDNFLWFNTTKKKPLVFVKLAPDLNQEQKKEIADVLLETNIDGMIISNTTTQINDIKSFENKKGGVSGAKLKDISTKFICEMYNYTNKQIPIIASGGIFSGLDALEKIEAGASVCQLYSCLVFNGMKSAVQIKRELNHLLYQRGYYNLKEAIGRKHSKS
Regarding `C=CCN1C(=O)[C@@]2(O[C@@H](CCO)[C@H]([Si](C)(C)c3ccc(OC)cc3)[C@H]2C)c2cc(NC(=O)[C@H](C)O)ccc21`, the composite z-score was -0.108. On to `COC(=O)[C@@]1(Cc2ccc(OC)cc2)[C@H]2c3cc(C(=O)N4CCCC4)n(CCF)c3C[C@H]2CN1C(=O)c1ccccc1`, for which the composite z-score is 0.0648. For the compound `O=C1N(Cc2ccccc2)c2ccccc2[C@H]2OC(c3ccc(OCCCO)cc3)=N[C@@]12CCS(=O)(=O)c1ccccc1`, the composite z-score was 0.876. For `CC(=O)NCCCC[C@@H]1NC(=O)[C@@H]2C[C@H](C(=O)NCCCC[N+](C)(C)C)[C@H](c3cccc(OCCO)c3)N2C1=O`, the composite z-score is -22.3 (active). For the compound `COCCCNC(=O)[C@@]1(Cc2ccccc2I)c2ccccc2C(=O)N(Cc2ccccc2Cl)[C@H]1c1ccc(CO)cc1`, the composite z-score was -0.278.

Take `COCCCNC(=O)[C@@]1(Cc2ccccc2CN=[N+]=[N-])N=C(c2ccc(OCCCO)cc2)O[C@H]1c1ccccc1N=[N+]=[N-]`: the composite z-score is 1.13.

With `NCCCCCCNC(=O)[C@H]1C[C@H]2C(=O)N3CCC[C@H]3C(=O)N2[C@H]1c1ccc(O)cc1`, the composite z-score is -0.245. Under `C=C(/C(=C/C[C@@H](OC(=O)c1ccncc1)c1cccc(OCCO)c1)c1cc(C(=O)OC)ccc1OC)C(C)C` stands -2.04. With `CN1C(=O)C2C=CC(C(O)COCc3ccccc3)N(Nc3ccccc3)C2C1=O` (stereo not given), the composite z-score is -0.284. In the case of `C=C[C@@H](O)[C@H]1CC(c2ccccc2)=NO1`, the composite z-score is -0.344. Regarding `COC(=O)[C@@]1(Cc2ccc(OC)cc2)[C@H]2c3cc(C(=O)N(C)C)n(CCF)c3C[C@H]2CN1C(=O)c1ccccc1`, the composite z-score was 0.343. As for `C=CCC(OC(C)=O)[C@@H]1[C@@H](N(Cc2ccc(-c3cccc(C(F)(F)F)c3)o2)C(=O)c2cccc3ccccc23)c2cc(OCCCO)ccc2N1C(=O)c1ccc(-c2ccccc2)cc1` (stereo not given in full), the composite z-score is 0.821. Turning to `COc1cc(NN2C(C(O)c3ccc(I)cc3)C=CC3C(=O)N(C)C(=O)C32)cc(OC)c1OC` (stereo not given), the composite z-score is -0.698. As to `C=CCC(OC(C)=O)[C@@H]1[C@@H](N(Cc2cccc3ccccc23)C(=O)Cc2ccc(F)cc2)c2cc(OCCCO)ccc2N1C(=O)Cc1ccc(OC)cc1` (stereo not given in full), the composite z-score is -0.83. With `C=CCOC(=O)[C@@H]1[C@H]2C(=O)O[C@H](c3ccccc3)[C@H](c3ccccc3)N2[C@H](c2ccc(OCCOC(=O)[C@H]3C[C@H]4C(=O)N[C@@H](Cc5ccccc5)C(=O)N4[C@H]3c3cccc(OCCO)c3)cc2)[C@@]12C(=O)Nc1ccc(I)cc12`, the composite z-score was -3.73. For `CC(C)c1ccc(NN2C(C(O)c3cccs3)C=CC3C(=O)N(c4ccccc4)C(=O)C32)cc1` (stereo not given), the composite z-score is 0.355. As for `CC1CC/C=C\[C@H]2OC34C=CCN(Cc5ccccc5)C(=O)[C@H]3N(CCO)C(=O)[C@@H]4C2C(=O)O1` (stereo not given in full), the figure is 0.622; as for `COCCOC(=O)N1C(=O)[C@@]2(c3cc(C#CC4(O)CCCCCC4)ccc31)[C@H](C(=O)N1CCc3cc(OC)c(OC)cc3C1)[C@H]1C(=O)O[C@H](c3ccccc3)[C@H](c3ccccc3)N1[C@@H]2c1ccccc1OCCO`, 0.666.

On to `COc1ccc([Si](C)(C)[C@H]2[C@H](CC(=O)N3CCC[C@H]3CO)O[C@@]3(C(=O)N(Cc4ccc(N5C(=O)c6cccc7cccc5c67)cc4)c4ccccc43)[C@@H]2C)cc1`, for which the composite z-score was -1.84. Under `C=C(C(=O)CC[C@H](OC(=O)c1cccnc1)c1ccc(OCCO)cc1)C(C)C` stands 0.349.

With `COC(=O)[C@@]1(Cc2ccccc2)[C@H]2c3cc(C(=O)N4CCCC4)n(CCO)c3C[C@H]2CN1C(=O)c1ccccc1`, the composite z-score is -1.2. As to `C=CCNC(=O)[C@H]1[C@@H]2C(=O)O[C@@H](c3ccccc3)[C@@H](c3ccccc3)N2[C@@H](c2ccc(OCCO)cc2)[C@]12C(=O)N(C(=O)OCCOC)c1ccc(C#CC3=CCCCC3)cc12`, the composite z-score was -0.91.

With `O=C1C2C=CC(C(O)c3cccc4ccccc34)N(Nc3ccccc3)C2C(=O)N1c1ccccc1` (stereo not given), the composite z-score was 0.651.

Take `Cc1ccc(S[C@]2(C(=O)O)CC(=O)N(C3CCCCC3)[C@@H]2c2ccc(CO)cc2)cc1`: the composite z-score is 0.234.

`CC(=O)NCCCC[C@@H]1NC(=O)[C@H]2C[C@@H](C(=O)NCCCCCN)[C@@H](c3cccc(OCCO)c3)N2C1=O`: the composite z-score was -0.613.

Turning to `C=C(CCCC)/C(=C/C[C@@H](OC(=O)c1ccncc1)c1ccccc1OCCO)c1cc(C(=O)OC)ccc1OC`, the composite z-score was -0.455.

`C=CC[C@]1(C(=O)N2CCOCC2)N=C(c2ccc(OCCCO)cc2)O[C@H]1c1ccccc1CN=[N+]=[N-]`: the composite z-score is 0.155. Take `C=C(C)[C@@H]1CC=C(C(O)C2C=CC3C(=O)N(C4CCCCC4)C(=O)C3N2Nc2ccc(OC)cc2)CC1` (stereo not given in full): the composite z-score is -0.157. Turning to `CC1(C)[C@@H]2CC(C(O)C3C=CC4C(=O)N(c5ccccc5)C(=O)C4N3Nc3ccccc3F)=C[C@@H]1C2` (stereo not given in full), the composite z-score was 1.09. For `[N-]=[N+]=NCc1ccccc1[C@H]1OC(c2ccc(OCCCO)cc2)=N[C@@]1(Cc1ccccc1N=[N+]=[N-])C(=O)N1CCCCC1`, the composite z-score is -0.062. As to `CC(C)N1CC=CC23O[C@@H]4C=CCOC(=O)[C@@H]4[C@H]2C(=O)N(CCCCCCO)[C@@H]3C1=O` (stereo not given in full), the composite z-score was -1.07. As for `CN1C(=O)C2C=CC(C(O)C3CCCCC3)N(N(c3ccccc3)c3ccccc3)C2C1=O` (stereo not given), the figure is -0.15. For the compound `CC(C)(C)OC(=O)CC[C@]1(C(=O)O)COC(c2ccc(OCCCO)cc2)=N1`, the composite z-score is -0.055. As for `O=C1O[C@H](c2ccccc2)[C@H](c2ccccc2)N2[C@H]1[C@@H](C(=O)N1CCN(c3ncccn3)CC1)[C@]1(C(=O)Nc3ccc(C#CCCO)cc31)[C@H]2c1ccc(OCCO)cc1`, the figure is -0.692; as for `CN1C(=O)C2C=CC(C(O)c3cccc4ccccc34)N(NC(=O)OC(C)(C)C)C2C1=O` (stereo not given), -0.878.

These data come from PubChem BioAssay.
